Experimental data taken from PubChem BioAssay AID463173 (ICCB-Longwood Screening Facility, Harvard Medical School, 2010).
In all, about 52,000 compounds went through this assay and about 1,700 (3.3%) were called active. Rule as the data show it: active = survival mostly below about 52% (no sharp cut-off); inactive = mostly above about 56%. Many of the other results were omitted from the sample, so actives are more common in it than they were.

Tested on: Wild type
Experiment: growth inhibition of S. aureus wild type versus tarO mutant, primary screen, teichoic acid synthesis inhibitors, RN4220, OD600 (AID 463173)
Conditions: S. aureus RN4220 wild type/DeltatarO growth, OD600, 18 h, stronger effect = lower value, screened at 18.75 µg/mL (by protocol)

SMILES | survival
O=C(NCc1ccccc1Cl)c1ccc(CSCc2ccccc2Cl)o1 | 66% (inactive)
CCOc1ccccc1NC(=O)C(NS(=O)(=O)c1ccc2c(c1)CCC(=O)N2)c1ccccc1 (stereo unspecified) | 76% (inactive)
CCOC(=O)c1ccc(NC(=O)CN2c3ccccc3S(=O)(=O)c3ccccc32)cc1 | 121% (inactive)
COc1cc(C(=O)OCn2c(=O)oc3ccccc32)cc(OC)c1OC | 101% (inactive)
CCCOc1ccc(C(=O)Nc2sc3c(c2C(=O)OCC)CCCCC3)cc1 | 27% (inactive)
O=C(CCSCc1ccc(Cl)cc1)NCCc1ccccc1 | -6% (active)
O=C(NCc1ccccc1F)C(=O)NCC(c1ccc2c(c1)OCO2)N1CCOCC1 (stereo unspecified) | 71% (inactive)
O=c1c2c([nH]n1-c1ccccc1)CCCC2 | 123% (inactive)
COc1ccc(/C=C\c2onc(C)c2S(=O)(=O)N2CCC(C(=O)Nc3ccccc3OC)CC2)cc1 | 116% (inactive)
CC1=C(c2ccc(C(C)C)cc2)S(=O)(=O)NC1=NCc1ccccc1Br | 82% (inactive)
O=C(Cn1c(-c2cccs2)cc2ccccc21)NCCCN1CCN(c2ccc(F)cc2)CC1 | 136% (inactive)
O=C(c1cc2ccc3cccnc3c2[nH]1)N1CCN(c2ccc(Cl)cc2)CC1 | 91% (inactive)
CCN(CC)C(=O)c1c(NC(=O)c2ccccc2F)sc2c1CCC(C(C)(C)C)C2 (stereo unspecified) | -3% (active)
CCCN1CCN(CC2=C(C(=O)OCC)C(c3ccc(OC(C)C)cc3)NC(=O)N2)CC1 (stereo unspecified) | 72% (inactive)
Cc1cc(=O)n(Cc2cccc(Cl)c2)c2c1c(C)nn2C | 66% (inactive)
CCOC(=O)c1c(C)oc2nc(C)nc(N3CCN(c4ccccc4)CC3)c12 | 68% (inactive)
CCCCCOc1ccc(Cn2c(=O)oc3ccccc32)cc1 | 120% (inactive)
CCCOc1ccc(OC(=O)c2sc3ncn(Cc4cccc(F)c4)c(=O)c3c2C)cc1 | 56% (inactive)
O=C(CSc1nccn1Cc1ccccc1)Nc1ccc2c(c1)OCO2 | 138% (inactive)
CCc1nn2c(-c3ccco3)ccnc2c1-c1ccc(F)cc1 | 71% (inactive)
COc1ccc(-c2noc(CCC(=O)Nc3ccc(C(F)(F)F)cc3)n2)cc1 | 84% (inactive)
Cc1ccc(CN2CCN(C3CCN(C(=O)OC(C)(C)C)CC3)C(=O)C2=O)cc1 | 124% (inactive)
CC(=O)Nc1ccccc1-c1nc2cc(C#N)c(C#N)cc2[nH]c1=O | 108% (inactive)

SMILES | survival
Cc1ccc(-c2cn3c(n2)sc2cc(C(=O)NCCCN4CCCCCC4)ccc23)cc1 | -1% (active)
CC(=O)c1cccc(NC(=O)c2sc(-n3nc(C)c(Cc4ccc5c(c4)OCO5)c3C)nc2C)c1 | 94% (inactive)
O=C(Nc1ccc(Cl)c(-c2nc3ccccc3o2)c1)c1cccc2c(Cl)cccc12 | 67% (inactive)
CN(C)c1ccc(C(CNS(=O)(=O)c2ccc(Cl)cc2)N2CCCC2)cc1 (stereo unspecified) | -3% (active)
CCC(CO)NC(=O)C(=O)Nc1c2c(nn1-c1ccc(F)cc1)CSC2 (stereo unspecified) | 87% (inactive)
CCOC(=O)n1c(SCC)nc2ccccc21 | 104% (inactive)
C#CCn1c(/C=C/c2ccc(Cl)cc2)nc2ccccc21 | 23% (active)
Cc1ccc(S(=O)(=O)C(CNC(=O)c2ccc(F)c(F)c2)c2ccco2)cc1 (stereo unspecified) | -6% (active)
O=C(c1cc2c(=O)oc3ccccc3c2s1)N1CCN(c2cccc(Cl)c2)CC1 | 145% (inactive)
CCc1ccc(NCc2cc3cc(OC)c(OC)cc3n(CC(=O)Nc3cc(C)ccc3C)c2=O)cc1 | 63% (inactive)
COc1ccc(N2CCN(C(=O)CCS(=O)(=O)c3cc4c(cc3Cl)NC(=O)CO4)CC2)cc1 | 85% (inactive)
Cc1ccc(-c2onc(C)c2C)cc1S(=O)(=O)Nc1ccc(Cl)cn1 | 89% (inactive)
CCOc1ccc(CCNC(=O)c2nnc(Cc3cc(OC)c(OC)c(OC)c3)o2)cc1OCC | 85% (inactive)
CNC(=O)Cn1c(=O)c2cccn2c2ccc(F)cc21 | 85% (inactive)
Cn1c(=O)c2c(nc(NCCc3ccccc3)n2Cc2ccc(Cl)cc2)n(C)c1=O | 74% (inactive)
Cc1c(C(=O)O)oc2c1-c1nn(Cc3ccc(Cl)cc3)cc1CC2 | 77% (inactive)
Cc1oc(-c2cccc(Cl)c2)nc1CN1CCC(C(=O)NC(C)C)CC1 | 92% (inactive)
CCOc1ccc(C(=O)Nc2ccc(-n3nncc3-c3ccccc3)cc2)cc1OCC | 135% (inactive)
Cc1ccc2cccc(NC(=O)C(C)Oc3ccc(Cl)cc3Cl)c2n1 (stereo unspecified) | -9% (active)
Cc1ccc(CCNC(=O)c2ccc(CSCc3ccccc3C)o2)cc1 | 0% (active)
Cc1ccc(Nc2nc3ccccc3c3nncn23)cc1C | 3% (active)
CCOc1ccc(-n2c(SCC(=O)Nc3cc(C)on3)nc3c([nH]c4ccccc43)c2=O)cc1 | 69% (inactive)
CCc1ccccc1NC(=O)c1cc2sc(Cl)cc2n1CC | 90% (inactive)

SMILES | survival
COc1ccc(C(=O)NCc2nnc(SCC(=O)Nc3ccccc3)n2-c2ccc(F)cc2)cc1 | 78% (inactive)
Cc1ccc(C(C)C)c(OCCn2cc(C(=O)c3ccco3)c3ccccc32)c1 | 30% (inactive)
CCCc1nnc(NC(=O)Cc2coc3ccc(C(C)C)cc23)s1 | 99% (inactive)
Cc1ccc(CNC(=O)CCCCCn2c(=O)[nH]c3ccccc3c2=O)cc1 | 146% (inactive)
CNC(=O)c1c(NC(=O)c2ccc(S(=O)(=O)N3CCCCC3)cc2)sc2c1CCC2 | -2% (active)
CCCCCn1c(=O)[nH]c2cc(C(=O)NCc3ccccc3)ccc2c1=O | 83% (inactive)
Cc1ccc2cc(CN(CC3CCCO3)C(=O)C(F)(F)F)c3nnnn3c2c1C (stereo unspecified) | 115% (inactive)
CN(C(=O)C1=CC(c2ccc3c(c2)OCO3)=NS(=O)(=O)N1C)c1ccccc1 | 89% (inactive)
Cc1sc2c(c1C)c(=O)n(Cc1ccccc1)c(=O)n2CC(=O)N(C)c1ccccc1 | 89% (inactive)
CN(CCO)Cc1ccc2c(c1)OCO2 | 121% (inactive)
CCCCc1nc2ccccc2c(C(=O)O)c1C | 106% (inactive)
CCn1ccc2cc(S(=O)(=O)N3CCC(C(=O)NCc4ccc(OC(C)C)cc4)CC3)ccc21 | 69% (inactive)
Cn1c(=O)n(-c2ccc(F)c(Cl)c2)c(=O)c2sc3ccccc3c21 | 96% (inactive)
O=C(NCc1ccc2c(c1)CCN2C(=O)c1ccccc1)c1cc2ccccc2[nH]1 | 1% (active)
CC(C)(C)OC(=O)N1CCC(c2c(C(=O)NCc3ccc4c(c3)OCO4)cnn2-c2ccccc2Cl)CC1 | 75% (inactive)
O=C(CC(c1ccccc1)c1cc(Br)ccc1O)NCC1(c2ccccc2)CCCC1 (stereo unspecified) | 63% (inactive)
CCn1cc(C(=O)Nc2cccc(Cl)c2)c2cc(OC)c(OC)cc2c1=O | 76% (inactive)
CCn1ccc2c(OCC(=O)NCc3ccccc3)cccc2c1=O | 66% (inactive)
O=C(CSc1nc2c([nH]c3ccccc32)c(=O)n1-c1ccccc1)c1ccccc1 | 73% (inactive)
CCc1ccc(OCCn2c(C3CC(=O)N(Cc4ccc(F)cc4)C3)nc3ccccc32)cc1 (stereo unspecified) | -14% (active)
Fc1ccc(Nc2c(-c3ccco3)nc3ccccn23)cc1 | 69% (inactive)
COc1cc(NC(=O)Cc2c(C(=O)O)c(C)cn2C)cc(OC)c1 | 99% (inactive)
Cc1cc(C)n(C(=O)CCCC(=O)O)n1 | 96% (inactive)

SMILES | survival
COc1ccc(-n2ccnc(NCc3ccc(Cl)cc3)c2=O)cc1 | 0% (active)
COc1ccc(-c2ccnc3c(-c4ccc(F)cc4)c(C)nn23)cc1OC | 79% (inactive)
Cc1ccc(NC(=O)c2ccccc2Br)c(C(=O)c2ccccc2)c1 | 25% (inactive)
CC(C)c1ccc(NC(=O)C(Cc2ccccc2)n2cccc2)cc1 (stereo unspecified) | 13% (active)
COc1ccccc1N1CCN(c2ncnc3c2c(-c2ccccc2)cn3-c2cccc(Cl)c2)CC1 | 74% (inactive)
CCCOC(=O)c1cccc(Nc2nc(C(=O)OCC)nc3ccccc23)c1 | 44% (inactive)
CCC(=O)C1=C(c2ccccc2)N(C(=O)CC)n2c(nnc2-c2ccccc2)S1 | -6% (active)
N#Cc1c(-n2ncnc2-c2cccc(Br)c2)sc2c1CCCCC2 | 45% (inactive)
CC(C)(C)C(=O)NC1CCN(S(=O)(=O)c2ccccc2C(=O)O)CC1 | 105% (inactive)
CCC(=O)N1CCc2cc(Br)cc(S(=O)(=O)N3CCC(C(=O)Nc4ccccc4F)CC3)c21 | 80% (inactive)
COc1ccc(C(=O)NCCn2cc(SCc3cccc(F)c3)c3ccccc32)cc1OC | 68% (inactive)
CCOC(=O)c1ccc(NC(=O)c2noc3c2CCCC3)cc1 | -2% (active)
OC1N(CN2CCN(c3ccccc3F)CC2)c2ccccc2C12OCCCO2 (stereo unspecified) | 104% (inactive)
Cc1ccc(-c2cc3c(n2-c2ccc(C)cc2)CC(C)(C)CC3=O)cc1 | 69% (inactive)
COc1ccc(OCC(=O)OCc2cc(=O)n3nc(-c4cccs4)sc3n2)cc1 | 87% (inactive)
CCn1c(=O)cc(SCC(=O)NCc2cccc(Cl)c2)c2ccccc21 | 60% (inactive)
Cc1nn2c(C)c(C(=O)NCc3ccc(OC(C)C)cc3)cnc2c1-c1ccc(F)cc1 | 76% (inactive)
CCCCN(CCCC)C(=O)c1cc2c(=O)n3cccc(C)c3nc2s1 | -2% (active)
CCOc1cc(C#N)c(NC(=O)c2ccc(OC)c(S(=O)(=O)N3CCCCC3)c2)cc1OCC | 75% (inactive)
CSc1ccc(-c2nc3cc(C)ccn3c2Nc2ccc(C)cc2)cc1 | 87% (inactive)
CCCCn1c(NCc2cc(Br)ccc2O)nc2ccccc21 | 69% (inactive)
C/C(=N\NC(N)N)C1CCCCCCCCCCC1 | -1% (active)
